Compound activity deposited in PubChem by National Center for Advancing Translational Sciences (NCATS).
A selection: hits, their analogues and other compounds. The true share with any hit is near 19%.
HT1080 IDH1KD tx: qHTS for induction of synthetic lethality in tumor cells producing 2HG: qHTS for the HT-1080-IDH1KD cell line. HT-1080 IDH1 knockdown viability, ATP luminescence, 48 h. Potency, µM (titrated, usually from 46.1 µM), for inactives: at the highest dose activity, negative = toxicity, usual class: cytotoxic. hit rate 2% among 360,000. AID 686971, 2013;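 further: potency means the concentration at half of the fitted maximal effect; 0% = DMSO wells and -100% = cell-free medium wells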
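Viability of IDH1-knockdown HT-1080 fibrosarcoma cells was assessed by CellTiter-Glo after 48 h at 37 °C with titrated compound; concentration-effect curves were classified by fit quality and response size.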
DT40 TDP1 no CPT: qHTS for Inhibitors of human tyrosyl-DNA phosphodiesterase 1 (TDP1): qHTS in cells in absence of CPT; DT40 Tdp1-/- hTDP1 cells, no CPT, ATP luminescence, 48 h; Potency, µM (titrated, usually from 46.2 µM), inactives show at the highest dose activity change, negative = growth inhibition, most hits filed as inhibitors; AID 686978, 2013; hit rate 15% among 420,000; further: potency means the concentration at half of the fitted maximal effect; nearly all actives have a fitted effect of over 55% in size
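Stably hTDP1-transfected Tdp1-null chicken DT40 cells were treated with library compounds minus camptothecin and grown for at least 48 hr at 37 °C, after which cellular ATP was quantified by luminescence.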
HT1080NT lethal: qHTS for induction of synthetic lethality in tumor cells producing 2HG: qHTS for the HT-1080-NT fibrosarcoma cell line | HT-1080-NT fibrosarcoma viability, CellTiter-Glo ATP luminescence, 48 h | Potency, µM (doses to about 46.1 µM), inactives show at the top dose activity, negative = less viability, most hits filed as cytotoxic | hit rate 1.6% among 360,000;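 further: NT is the 2HG producing partner of a matched IDH1 knockdown line; potency means the concentration at half of the fitted maximal effect; 0% = DMSO-treated cells and -100% = media-only wells without cells; nearly all actives have a fitted effect of over 55% in size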
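Toxicity toward the 2HG-producing NT line was scored as %Activity, normalised to DMSO and no-cell wells, from CellTiter-Glo luminescence after 48 hours' treatment.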
DT40 TDP1 CPT: qHTS for Inhibitors of human tyrosyl-DNA phosphodiesterase 1 (TDP1): qHTS in cells in presence of CPT. chicken DT40 Tdp1-/-;hTDP1 cells + 20 nM CPT, ATP luminescence, 48 h. Potency, µM (top dose mostly 46.2 µM), for inactives: at the highest dose activity change, negative = growth inhibition, actives largely listed as inhibitors. hit rate 12% among 420,000; further: potency means the concentration at half of the fitted maximal effect; nearly all actives have a fitted effect of over 55% in size
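Chicken DT40 Tdp1-/- cells complemented with human TDP1, 400 cells/well, exposed to compounds plus 20 nM camptothecin for at least 48 h at 37 C; viability read as ATP content by CellTiter-Glo luminescence.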
IL-1B inflam inh: qHTS for Inhibitors of Inflammasome Signaling: IL-1-beta AlphaLISA Primary Screen | hit rate 4.7% among 360,000 | THP-1 LPS/ATP IL-1B secretion, AlphaLISA, 16 h; active compounds read low | activity change, % at 57.5 µM | AID 743279, 2014; in the data active means activity change below about -50%; inconclusive means mostly about -30% to -49%
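Secreted IL-1B measured by AlphaLISA bead assay after 16 h compound exposure of THP-1 cells; compounds (final up to 57.5 uM) added 1 h before LPS (250 ng/mL) and ATP (1.25 mM) stimulation; lower signal means less secretion.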
Numbers without * were called inactive; ? = inconclusive; nt = no result shown. Unless noted, the call rests on the fitted dose curve; in most records, active means well fitted curve in the direction sought with a large enough effect; inconclusive means small, poorly fitted or top-dose-only effect, or another doubt; inactive means no such curve, though single readings can be large; an effect the other way counts as inactive or inconclusive. Unless noted, on the % scale 0 is the no-effect control and ±100 the full control effect.

SMILES	HT1080 IDH1KD tx	DT40 TDP1 no CPT	HT1080NT lethal	DT40 TDP1 CPT	IL-1B inflam inh
O=C(COC(=O)/C(=C/c1cccs1)c1cccs1)NC(c1ccccc1)c1ccccc1	-11.7%	16.4µM*	-5.7%	16.4µM*	-14.9
C=CCSCC(N)C(=O)O (configuration not stated)	nt	4.7%	nt	-2.1%	nt
Cc1ccc2nc(C3CCCCC3)c(Cc3ccsc3)n2c1	?	9.2µM*	-29.7%	13µM*	-11.4
CN(C)c1ncnc2c1ncn2[C@H]1CN(Cc2ccc(-c3ccccc3)cc2)C[C@@H](CO)O1	2.8%	14.6µM*	-0.6%	?	-5.3
CCCCC1OC23CCCCC2C(C#N)(C#N)C1(C#N)C(=N)O3 (configuration not stated)	5.8%	6.51µM*	6.9%	6.51µM*	-101.8*
C=C1C(C2(C)C=CC(=O)C(C)(C)C2CC(=O)OC)CC[C@@]2(C)C(c3ccoc3)OC(=O)C3OC132 (some centres not stated)	nt	6.4%	nt	6.5%	nt
Cc1ccc(S(=O)(=O)NNC(=O)Nc2cccc(C)c2C)c(C)c1	-3.4%	-10.9%	0.0%	-10.1%	6.0
COCCN=C1Sc2nc3cc4c(cc3cc2CN1CC1CCCO1)OCO4 (configuration not stated)	1.3%	-14.1%	0.6%	-28.6%	13.5
CC1(Oc2ccc(Cl)cc2)CCN(Cc2ccc(OC(F)(F)F)cc2)C1 (configuration not stated)	28.6%	-10.8%	1.4%	?	-81.0*
Cc1ccsc1/C=N/NC(=O)c1ccc2ccccc2c1	?	18.4µM*	?	14.6µM*	-8.7
CN(C)c1nc(N/N=C/c2ccccc2O)nc(Nc2ccc(F)cc2)n1	13µM*	0.581µM*	?	2.31µM*	86.7
Cc1onc(-c2c(F)cccc2Cl)c1C(=O)Nc1sc2c(c1C#N)CCC(C(C)(C)C)C2 (configuration not stated)	-29.2%	16.4µM*	-7.2%	?	?
CCSc1ncnc2c1sc1nc3c(cc12)COC(C)(C)C3	-0.2%	?	-0.9%	-21.6%	-9.4
Cc1nn(-c2ccccc2)c2c1N(CCCC(=O)NCc1ccc(N(C)C)cc1)C(=O)CS2	nt	23.1µM*	nt	23.1µM*	nt
C#CCOCCOCCOCCNc1nc(N2CCN(C(=O)[C@H](CCCN=C(N)N)n3cc(C(N)[C@H](C)CC)nn3)CC2)nc(N2CCN(C(=O)[C@H](CC(N)=O)n3cc(C(N)[C@@H](C)CC)nn3)CC2)n1 (some centres not stated)	-0.7%	-8.4%	1.6%	-1.9%	-2.3
COc1ccc(-c2csc(NC(=S)NC(=O)/C=C/c3ccccc3)n2)cc1Br	-18.7%	23.1µM*	-15.9%	?	3.4
COC(=O)c1ccccc1NC(=O)COC(=O)c1ccco1	1.8%	-5.5%	4.9%	7.2%	8.9
CC(=O)Oc1cccc(C(=O)Nc2ccc(NC(=O)c3cccs3)cc2)c1	-29.8%	?	?	?	-28.9
C/C=C(\C)C(=O)N1CCC(C(=O)c2ccccc2)CC1	8.2%	7.5%	22.3%	-24.6%	-5.0
C=CCNCCCOc1ccc(Cl)cc1C(C)(C)C	?	?	-6.7%	?	-85.3*
Cc1ccc(Cl)cc1NC(=O)C1CCCN(S(C)(=O)=O)C1 (configuration not stated)	0.7%	6.7%	2.4%	8.2%	31.2
COc1cc(OC)cc(C(=O)Nc2ccc(-c3nc4cc(C(C)C)ccc4o3)cc2)c1	nt	20.6µM*	nt	20.6µM*	nt
N#Cc1c(N)n(-c2ccc(N)cc2)c2nc3ccccc3nc12	-3.9%	-27.5%	?	15.7%	-24.0
CCCc1nc2c(C)cc(Br)cn2c1Cc1ccc(OC)cc1C	?	20.6µM*	?	?	-1.8
CCc1nnc2c(NCCc3ccc(OC)c(OC)c3)nc3ccccc3n12	20.5%	16.4µM*	?	?	-3.9
SMILES	HT1080 IDH1KD tx	DT40 TDP1 no CPT	HT1080NT lethal	DT40 TDP1 CPT	IL-1B inflam inh
COc1cc(NC(=O)c2sc(C)nc2C)c(OC)cc1NC(=O)c1ccccc1	10.4%	16.4µM*	-2.7%	?	-16.2
C[C@@]12CCC=C[C@H]1[C@H](c1ccc(/C=C/c3ccccc3)cc1F)N(Cc1ccccc1)C2=O	?	20.6µM*	?	14.6µM*	-18.6
O=C1CC2(CCN(C(=O)c3ccc(Br)cc3)CC2)Oc2ccccc21	-16.2%	18.4µM*	-0.9%	?	-51.5*
CC(C)COc1cccc(-c2cc(C(=O)Nc3ccon3)c3ccccc3n2)c1	?	10.3µM*	?	16.4µM*	-22.1
CCCNC(=O)C1(C)CCN(CCS(=O)(=O)c2ccc(C)cc2)C1 (configuration not stated)	-1.7%	-21.3%	-7.3%	-15.9%	-2.2
CC(C)NC(=O)c1ccc(CN2CCC(Cc3ccccc3)CC2)cc1	3.5%	-14.5%	10.1%	-3.4%	-16.1
O=C(Nc1nc(-c2ccc(S(=O)(=O)N3CCCC3)cc2)cs1)c1cccs1	-14.2%	14.6µM*	0.0%	?	?
Cc1cccc(OCc2nc(CC(=O)Nc3ccc(C)cc3C)cs2)c1	nt	?	nt	14.6µM*	nt
COc1cccc(-c2cnc3c(NC=O)cc(-c4ccc(S(C)(=O)=O)cc4)cn23)c1	?	16.4µM*	?	18.4µM*	13.5
Cn1c(SCC(=O)N2CC(=O)Nc3ccccc32)nc2ccccc2c1=O	6.7%	0.6%	2.7%	-14.0%	?
CC1(C)O[C@@H](CC(=O)O)[C@]23CO[C@H](C(=O)[C@]4(C)C2CC[C@@]2(C)[C@H](c5ccoc5)OC(=O)C5O[C@]524)[C@@H]13 (some centres not stated)	11.1%	22.3%	12.2%	-5.5%	9.3
CCc1ccc2oc(C(=O)Nc3cccnc3)c(C)c2c1	-15.3%	23.1µM*	-13.2%	16.4µM*	-3.8
COc1ccc(OC)c(NS(=O)(=O)c2ccc(NC(C)=O)cc2)c1	-27.3%	?	-11.7%	-24.8%	31.3
C[N+]1(CC(=O)c2cccc([N+](=O)[O-])c2)CCOCC1	nt	0.0%	nt	-4.7%	nt
CCCCN1CC[C@H]2C=CC[C@@H](C(=O)Nc3ccccc3)[C@H]2C1=O	-1.6%	-4.8%	17.2%	?	29.6
COc1cccc(C(c2nnnn2C(C)(C)C)N2CCN(C/C=C/c3ccccc3)CC2)c1OC (configuration not stated)	-27.4%	16.4µM*	?	?	-8.7
COc1ccc(-n2c(O)c(C=Nc3ccccc3)c3ccccc3c2=O)cc1	6.5%	-16.7%	9.4%	?	13.8
CCOC(=O)c1nnn2c1nc(Nc1cccc(C(F)(F)F)c1)c1ccccc12	19.3%	5.8µM*	25.5%	10.3µM*	nt
CC(Cl)=CCn1c(NCCc2ccccc2)nc2c1c(=O)n(C)c(=O)n2C	-1.2%	1.46µM*	-2.0%	1.46µM*	24.8
